Source: PubChem BioAssay (NCATS)
Results filed as inconclusive are left out. Active and inactive are the calls of the source. Unless noted, calls come from the whole dose curve; as a rule, active = well fitted curve in the direction sought with a large enough effect; inconclusive = small, poorly fitted or top-dose-only effect, or another doubt; inactive = no such curve, though single readings can be large; an effect the other way counts as inactive or inconclusive.

Columns and labels:
[1] = biological target: Cytochrome P450 1A2 (Homo sapiens) (UniProt P05177); test: p450-cyp1a2 (AID 410; calls by dose curve; note: potency is the fitted concentration of half-maximal effect;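 for activity change, negative = inhibition: -100% = full effect of reference inhibitor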)
Chain of Cytochrome P450 1A2 (Homo sapiens) (P05177 whole entry, looked up): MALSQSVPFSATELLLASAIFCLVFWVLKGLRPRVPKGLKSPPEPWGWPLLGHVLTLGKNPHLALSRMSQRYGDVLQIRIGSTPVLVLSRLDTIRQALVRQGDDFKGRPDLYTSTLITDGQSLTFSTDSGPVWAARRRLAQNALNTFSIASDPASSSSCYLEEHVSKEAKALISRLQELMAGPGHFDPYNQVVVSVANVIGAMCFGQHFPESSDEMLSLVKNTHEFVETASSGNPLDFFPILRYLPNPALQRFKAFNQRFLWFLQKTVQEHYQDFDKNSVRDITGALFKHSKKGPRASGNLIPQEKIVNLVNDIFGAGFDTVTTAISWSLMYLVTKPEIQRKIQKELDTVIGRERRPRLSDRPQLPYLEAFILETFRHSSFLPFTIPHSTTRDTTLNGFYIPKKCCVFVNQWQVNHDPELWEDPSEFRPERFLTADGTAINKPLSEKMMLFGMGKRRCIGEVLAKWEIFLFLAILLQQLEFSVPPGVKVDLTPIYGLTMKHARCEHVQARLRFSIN
Outline: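 Inhibition was calculated relative to 57 uM furafylline (full inhibition). The reaction used human CYP1A2 at 20nM with Luciferin-ME at its Km, 100uM, driven by an NADPH-regenerating system for 60 min at room temperature.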

[2] = NFAT Signaling Pathway (AID 444; active = well fitted curve in either direction with a large enough effect, not every such curve was filed as active;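 note: carbachol stimulus at about its EC50 of 1 µM final; % is set by controls: 0 for no effect and ±100 for the full control effect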); settings: Jurkat NFAT-bla M1, carbachol, beta-lactamase ratio, 5 h; at 17.2 µM (top of the series) unless noted
Outline: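 Jurkat cells with NFAT-driven β-lactamase reporter and co-expressed M1 receptor, stimulated with carbachol (final 1 uM, ~EC50), compound titration, 5 h at 37 °C. CCF4 loaded 1 h at RT; 460/530 nm ratio gave %activity and AC50.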

[3] = Stat Signaling Pathway (AID 446; active = well fitted curve in either direction with a large enough effect, not every such curve was filed as active;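 note: ME-180 cervical cancer cells given 40 pM IL-6 alongside compound; SIE-controlled beta-lactamase reporter measured as 460/530 nm FRET emission ratio; % is set by controls: 0 for no effect and ±100 for the full control effect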); settings: ME-180 SIE beta-lactamase reporter, IL-6 stimulated, 5 h; at 17.2 µM (top of the series) unless noted
Outline: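 Screening format detects activators and inhibitors alike: ME-180 SIE-bla cells stimulated at 40 pM IL-6 for 5 hrs with compound, then dual-emission beta-lactamase read at 405 nm excitation.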

[4] = biological target: Glucocorticoid receptor (Homo sapiens) (UniProt P04150); test: GR-GFP Redistribution (AID 450;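 active = compounds whose dose series gives a full or clear partial fitted curve of increased nuclear translocation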; note: potency is the fitted concentration of half-maximal effect)
Chain of Glucocorticoid receptor (Homo sapiens) (P04150 whole entry, looked up, the tested form may be a part): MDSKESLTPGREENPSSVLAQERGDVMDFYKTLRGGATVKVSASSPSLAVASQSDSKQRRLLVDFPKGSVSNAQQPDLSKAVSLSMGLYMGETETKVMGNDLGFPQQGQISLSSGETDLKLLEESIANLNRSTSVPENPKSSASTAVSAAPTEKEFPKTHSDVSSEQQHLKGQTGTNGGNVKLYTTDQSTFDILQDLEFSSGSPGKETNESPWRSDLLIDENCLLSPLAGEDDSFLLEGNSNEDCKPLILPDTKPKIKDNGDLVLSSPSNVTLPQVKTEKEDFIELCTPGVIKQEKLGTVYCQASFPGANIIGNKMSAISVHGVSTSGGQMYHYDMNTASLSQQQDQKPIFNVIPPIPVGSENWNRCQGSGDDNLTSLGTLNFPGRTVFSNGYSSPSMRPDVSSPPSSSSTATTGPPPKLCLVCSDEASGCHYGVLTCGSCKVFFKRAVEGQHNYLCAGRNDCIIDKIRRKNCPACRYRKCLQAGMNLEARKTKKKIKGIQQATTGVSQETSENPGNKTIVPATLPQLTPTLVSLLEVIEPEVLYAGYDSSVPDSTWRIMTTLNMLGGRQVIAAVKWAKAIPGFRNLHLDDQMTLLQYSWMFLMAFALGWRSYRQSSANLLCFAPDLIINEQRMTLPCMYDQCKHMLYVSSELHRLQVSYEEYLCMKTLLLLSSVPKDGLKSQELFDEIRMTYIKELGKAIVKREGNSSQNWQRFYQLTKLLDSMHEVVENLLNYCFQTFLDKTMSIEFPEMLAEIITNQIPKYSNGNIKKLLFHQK

[5] = biological target: Glucocorticoid receptor (Homo sapiens) (UniProt P04150); test: GR-EFC Redistribution (AID 451; calls by dose curve; note: potency is the fitted concentration of half-maximal effect); settings: CHO-K1 GR-EFC translocation, beta-gal luminescence, 2 h
Outline: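 CHO-K1 cells expressing nuclear EA and GR-ED fragments of b-gal; compounds titrated up to 46 uM final, 2 h at 37 C. GR nuclear translocation read as complemented b-gal luminescence after 1 h RT detection.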

[6] = biological target: 3',5'-cyclic-AMP phosphodiesterase 4B (Homo sapiens) (UniProt Q07343); test: qHTS Assay for Inhibitors of PDE-IV (AID 607; active = well fitted activation curve with a large enough effect in the main read-out, with a control signal flat, not every such curve was filed as active; note: % of control where 0% means no effect)
Chain of 3',5'-cyclic-AMP phosphodiesterase 4B (Homo sapiens) (Q07343 whole entry, looked up): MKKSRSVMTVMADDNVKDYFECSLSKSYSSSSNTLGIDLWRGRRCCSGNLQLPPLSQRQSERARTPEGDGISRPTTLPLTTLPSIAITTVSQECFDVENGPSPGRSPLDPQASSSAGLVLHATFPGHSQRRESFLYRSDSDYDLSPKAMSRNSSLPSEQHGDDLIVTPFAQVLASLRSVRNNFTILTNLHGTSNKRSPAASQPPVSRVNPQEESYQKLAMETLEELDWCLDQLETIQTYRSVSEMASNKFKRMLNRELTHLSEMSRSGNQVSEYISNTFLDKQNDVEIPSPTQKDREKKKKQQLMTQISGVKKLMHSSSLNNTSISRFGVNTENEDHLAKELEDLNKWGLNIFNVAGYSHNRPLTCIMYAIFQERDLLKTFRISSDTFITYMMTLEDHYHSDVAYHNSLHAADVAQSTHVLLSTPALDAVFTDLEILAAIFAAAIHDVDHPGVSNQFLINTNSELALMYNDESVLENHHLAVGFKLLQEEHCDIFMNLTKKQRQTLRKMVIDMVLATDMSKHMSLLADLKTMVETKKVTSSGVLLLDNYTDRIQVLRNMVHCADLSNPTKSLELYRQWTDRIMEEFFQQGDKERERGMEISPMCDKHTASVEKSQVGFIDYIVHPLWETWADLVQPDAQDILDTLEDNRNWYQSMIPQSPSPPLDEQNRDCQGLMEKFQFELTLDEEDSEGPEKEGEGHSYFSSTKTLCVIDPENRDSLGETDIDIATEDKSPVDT
Outline: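 The readout is membrane depolarisation from a cAMP-sensing CNG channel, detected with a potential dye at ex 535/em 590. Cells were HEK293-derived (endogenous PDE-IV) at 1000 cells/well, titrated up to 22.9 uM final.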

[7] = biological target: Guanine nucleotide-binding protein G(i) subunit alpha-1 (Homo sapiens) (UniProt P63096); test: qHTS Assay for Inhibitors of RGS12 GoLoco Motif Activity (Green Fluorophore) (AID 879);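 note: 0% = labeled peptide with Gαi1 and full inhibition = labeled peptide alone without protein; negative values mean loss of peptide binding seen as reduced polarization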
Chain of Guanine nucleotide-binding protein G(i) subunit alpha-1 (Homo sapiens) (P63096 whole entry, looked up): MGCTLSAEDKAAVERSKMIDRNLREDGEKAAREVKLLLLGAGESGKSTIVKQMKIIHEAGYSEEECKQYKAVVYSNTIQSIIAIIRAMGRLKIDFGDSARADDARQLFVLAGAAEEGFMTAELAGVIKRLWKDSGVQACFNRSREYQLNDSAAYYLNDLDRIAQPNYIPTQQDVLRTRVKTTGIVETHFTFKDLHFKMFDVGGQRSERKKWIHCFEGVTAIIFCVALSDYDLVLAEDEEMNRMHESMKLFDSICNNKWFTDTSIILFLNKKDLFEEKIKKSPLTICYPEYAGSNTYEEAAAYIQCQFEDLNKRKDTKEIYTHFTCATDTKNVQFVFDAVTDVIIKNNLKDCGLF
Outline: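 Fluorescence polarization assay: 50 nM Gαi1 with 10 nM FITC-labeled RGS12 GoLoco peptide in 10 mM Tris pH 7.5, 150 mM NaCl, 0.1 mM GDP, 0.05% NP40, 10 min at room temperature with compound.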

[8] = biological target: Cytochrome P450 3A4 (Homo sapiens) (UniProt P08684); test: qHTS Assay for Activators of Cytochrome P450 3A4 (AID 885); note: nearly all actives have a fitted effect of over 65% in size
Chain of Cytochrome P450 3A4 (Homo sapiens) (P08684 whole entry, looked up): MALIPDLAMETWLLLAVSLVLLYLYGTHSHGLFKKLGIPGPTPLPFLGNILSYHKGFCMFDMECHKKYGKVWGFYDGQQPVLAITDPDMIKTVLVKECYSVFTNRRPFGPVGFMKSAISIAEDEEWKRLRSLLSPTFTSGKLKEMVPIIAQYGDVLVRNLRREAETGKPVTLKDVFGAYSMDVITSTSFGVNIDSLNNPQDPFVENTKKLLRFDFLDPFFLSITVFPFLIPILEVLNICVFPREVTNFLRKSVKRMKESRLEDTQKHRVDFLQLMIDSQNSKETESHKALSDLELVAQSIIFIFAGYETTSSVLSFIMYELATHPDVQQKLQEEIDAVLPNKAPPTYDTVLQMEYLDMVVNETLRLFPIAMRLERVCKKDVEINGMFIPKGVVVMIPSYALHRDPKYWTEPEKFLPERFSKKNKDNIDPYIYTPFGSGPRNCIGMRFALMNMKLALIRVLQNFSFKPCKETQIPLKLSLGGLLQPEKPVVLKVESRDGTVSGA
Outline: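 Steps: enzyme/substrate mix dispensed; compound added, 10 min RT; NADPH regeneration solution added, 60 min RT; luciferin detection buffer stops reaction; 20 min later luminescence measured.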

[9] = qHTS Assay for Identification of Small Molecule Agonists for Thrombopoietin (TPO) Signaling Pathway (AID 917); note: % is set by controls: 0 for no effect and ±100 for the full control effect
Outline: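 Reporter: GpIIb promoter–luciferase in murine Ba/F3 expressing human TPO receptor. Pre-starved of IL-3 overnight; compounds with 26 pM TPO, 24 hrs, 37 C/5% CO2; luminescence read.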

[10] = biological target: Muscarinic acetylcholine receptor M1 (Rattus norvegicus) (UniProt P08482); test: qHTS Assay for Antagonists of Acetylcholine Muscarinic M1 Receptor: Measurement of IP-One Response (AID 944); note: nearly all actives have a fitted effect of over 75% in size; note: potency is the fitted concentration of half-maximal effect
Chain of Muscarinic acetylcholine receptor M1 (Rattus norvegicus) (P08482 whole entry, looked up): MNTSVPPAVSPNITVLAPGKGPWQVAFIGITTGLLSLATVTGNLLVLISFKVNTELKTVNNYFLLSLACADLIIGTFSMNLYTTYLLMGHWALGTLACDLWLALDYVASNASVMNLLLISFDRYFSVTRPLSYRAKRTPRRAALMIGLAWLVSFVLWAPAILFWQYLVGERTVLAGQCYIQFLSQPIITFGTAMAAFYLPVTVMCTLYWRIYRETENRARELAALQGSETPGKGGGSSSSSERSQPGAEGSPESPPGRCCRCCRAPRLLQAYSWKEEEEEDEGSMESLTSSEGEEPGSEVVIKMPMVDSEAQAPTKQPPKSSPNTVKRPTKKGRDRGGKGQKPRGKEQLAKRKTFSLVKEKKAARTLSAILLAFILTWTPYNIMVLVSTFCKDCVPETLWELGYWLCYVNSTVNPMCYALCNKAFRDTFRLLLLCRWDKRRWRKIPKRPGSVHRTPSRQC
Outline: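 Steps: plate transfected CHO-M1 cells overnight; add test compound, 10 min; add carbachol (200 nM, EC80) in stimulation buffer with LiCl; incubate 30 min; add labelled IP1 tracer and anti-IP1 antibody in lysis buffer; read HTRF after 10 min.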

[11] = biological target: Pyruvate kinase (Leishmania mexicana) (UniProt Q27686); test: qHTS Validation Assay for Inhibitors of Leishmania Mexicana Pyruvate Kinase (AID 945); note: potency is the fitted concentration of half-maximal effect;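 for activity change, negative = inhibition: 0% = DMSO only neutral control wells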
Chain of Pyruvate kinase (Leishmania mexicana) (Q27686 2-499 E452W): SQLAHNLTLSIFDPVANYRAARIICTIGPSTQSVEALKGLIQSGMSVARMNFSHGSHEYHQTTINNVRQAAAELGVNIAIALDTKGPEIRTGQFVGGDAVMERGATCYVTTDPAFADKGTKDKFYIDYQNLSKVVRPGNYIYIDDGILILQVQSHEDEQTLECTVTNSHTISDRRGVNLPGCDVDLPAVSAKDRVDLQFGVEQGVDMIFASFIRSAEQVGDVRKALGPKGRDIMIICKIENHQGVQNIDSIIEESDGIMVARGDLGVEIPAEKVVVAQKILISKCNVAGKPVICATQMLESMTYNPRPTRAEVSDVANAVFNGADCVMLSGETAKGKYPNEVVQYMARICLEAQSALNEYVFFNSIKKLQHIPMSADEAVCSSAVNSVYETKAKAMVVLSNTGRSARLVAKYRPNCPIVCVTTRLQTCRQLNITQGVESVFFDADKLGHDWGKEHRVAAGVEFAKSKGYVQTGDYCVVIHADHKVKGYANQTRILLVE
Outline: (§1)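 Substrate mix (0.5 mM PEP, 0.1 mM ADP, 7 mM MgCl2, 50 mM KCl, pH 7.2 imidazole) received compound by pin tool, then 0.2 nM LmPYK E451W. After 1 h at room temperature, PKLight was added and luminescence measured.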

[12] = biological target: Pyruvate kinase PKM (Homo sapiens) (UniProt P14618); test: qHTS Assay for Inhibitors of Human Muscle Pyruvate Kinase (AID 958)
Chain of Pyruvate kinase PKM (Homo sapiens) (P14618 whole entry, looked up): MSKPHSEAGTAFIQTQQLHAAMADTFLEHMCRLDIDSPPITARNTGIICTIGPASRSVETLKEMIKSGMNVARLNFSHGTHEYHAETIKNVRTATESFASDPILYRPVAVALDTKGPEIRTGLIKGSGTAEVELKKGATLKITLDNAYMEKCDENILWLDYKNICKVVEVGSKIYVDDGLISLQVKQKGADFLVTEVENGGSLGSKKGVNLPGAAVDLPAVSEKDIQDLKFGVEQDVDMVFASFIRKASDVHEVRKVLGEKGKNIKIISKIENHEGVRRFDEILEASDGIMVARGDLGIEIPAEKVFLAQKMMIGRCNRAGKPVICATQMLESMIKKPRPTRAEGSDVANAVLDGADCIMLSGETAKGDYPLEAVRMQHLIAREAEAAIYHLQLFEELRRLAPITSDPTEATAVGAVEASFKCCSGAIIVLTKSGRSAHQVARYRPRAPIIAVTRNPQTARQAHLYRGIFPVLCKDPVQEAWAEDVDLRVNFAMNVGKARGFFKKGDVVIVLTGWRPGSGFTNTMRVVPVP
Outline: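 Purified human PKM2 (0.1 nM) with 0.5 mM PEP (Km) and 0.1 mM ADP in 50 mM imidazole pH 7.2, KCl, MgCl2, 1 h at room temperature; ATP formed read by coupled luciferase luminescence. Normalized to no-enzyme/110 uM thiadiazolimine inhibition; 0.3 nM enzyme column for activation.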

[13] = biological target: Alpha-galactosidase A (Homo sapiens) (UniProt P06280); test: Counterscreen for Glucocerebrosidase Inhibitors: qHTS Assay for Human alpha-Galactosidase at pH 4.5 (AID 992); note: 0% is about no effect
Chain of Alpha-galactosidase A (Homo sapiens) (P06280 whole entry, looked up): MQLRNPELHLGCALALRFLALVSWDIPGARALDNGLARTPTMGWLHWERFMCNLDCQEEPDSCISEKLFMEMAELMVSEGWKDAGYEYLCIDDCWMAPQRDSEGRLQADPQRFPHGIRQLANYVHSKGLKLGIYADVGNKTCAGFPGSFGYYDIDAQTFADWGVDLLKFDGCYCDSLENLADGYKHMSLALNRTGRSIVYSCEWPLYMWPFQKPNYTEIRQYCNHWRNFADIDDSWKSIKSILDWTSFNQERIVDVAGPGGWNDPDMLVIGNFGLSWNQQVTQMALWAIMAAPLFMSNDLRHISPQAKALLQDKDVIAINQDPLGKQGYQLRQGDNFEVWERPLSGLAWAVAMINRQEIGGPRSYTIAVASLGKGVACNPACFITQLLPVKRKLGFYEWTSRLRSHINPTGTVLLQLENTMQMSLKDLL
Outline: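 Concentration-response curves (0.7 nM to 77 uM final) were modeled with the Hill equation to give AC50. Reactions: 2 nM enzyme, 80 uM fluorogenic alpha-galactoside, pH 4.5 citric acid buffer, 20 min, room temperature.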

[14] = biological target: alpha-glucosidase (Oryza sativa, rice) (UniProt Q653V4); test: Counterscreen for Glucocerebrosidase Inhibitors: qHTS Assay for Rice alpha-Glucosidase at pH 5.0 (AID 997);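 note: 0% = full activity with enzyme and -100% = basal without enzyme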
Outline: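 Rice alpha-glucosidase (4 nM final) with 400 uM 4-methylumbelliferyl-alpha-D-glucopyranoside in citrate buffer pH 5.0, 20 min at room temperature, stopped at pH 10; fluorescence 365/440 nm, compounds 0.7 nM–77 uM, AC50 from Hill fits.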

[15] = biological target: Cytochrome P450 2D6 (Homo sapiens) (UniProt P10635); test: qHTS Assay for Inhibitors and Substrates of Cytochrome P450 2D6 (AID 891); note: potency is the fitted concentration of half-maximal effect; nearly all actives have a fitted effect of over 60% in size
Outline: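 Human CYP2D6 (5 nM) with 30 uM Luciferin-ME EGE (at Km) in 100 mM KPO4, compound preincubated 10 min, then NADPH regeneration system for 60 min at room temperature. Luciferin read by luminescence; normalized to 1.43 uM quinidine.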

[16] = biological target: Muscarinic acetylcholine receptor M1 (Rattus norvegicus) (UniProt P08482); test: qHTS Assay for Antagonists of Acetylcholine Muscarinic M1 Receptor: Kinetic Measurement of Intracellular Calcium Response (AID 943); note: potency is the fitted concentration of half-maximal effect; nearly all actives have a fitted effect of over 75% in size
Outline: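 Intracellular calcium flux, recorded with Fluo-4 in a kinetic plate reader, served as signal; the response to carbachol at EC80 (100 nM final) was taken as maximal over minimal fluorescence after a 10 min compound pre-incubation in rat M1-CHO cells.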

[17] = biological target: Pyruvate kinase PKM (Homo sapiens) (UniProt P14618); test: qHTS Assay for Activators of Human Muscle Pyruvate Kinase (AID 954; active = well fitted curve in the direction sought with a large enough effect, not every such curve was filed as active;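 note: 0% = uninhibited enzyme and -100% = no enzyme or full thiadiazolimine inhibition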)
Outline: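 Reaction: 0.1 nM purified PKM2 with 0.5 mM phosphoenolpyruvate and 0.1 mM ADP, room temperature, 1 h. Readout: luciferase-based ATP luminescence after stop reagent. Activators judged against a 0.3 nM enzyme column.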

[18] = AP1 Signaling Pathway (AID 357; active = well fitted curve in either direction with a large enough effect, not every such curve was filed as active;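 note: ME-180 reporter cells stimulated with EGF at its EC50 level; % is set by controls: 0 for no effect and ±100 for the full control effect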); settings: ME-180 AP-1-bla reporter, EGF-induced, beta-lactamase ratio, 5 h; at 17.2 µM (top of the series) unless noted
Outline: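 Beta-lactamase reporter under AP-1 response element, ME-180 background. Stimulus: EC50 EGF. Compound exposure 5 h, 37 °C. Detection: CCF4, 2.5 h RT, 460/530 nm. Values: AC50 from titration.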

[19] = biological target: Tumor susceptibility gene 101 protein (Homo sapiens) (UniProt Q99816); test: qHTS Assay for Iinhibitors of HIV-1 Budding by Blocking the Interaction of PTAP/TSG101: Hit Validation (AID 651600); note: potency is the fitted concentration of half-maximal effect; nearly all actives have a fitted effect of over 70% in size
Outline: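 FITC-PTAP peptide (50 nM final) binding to Tsg101 binding domain (10 uM final) was measured by polarization after 20 min at r.t. with compounds, in 10 mM HEPES pH 7.5 buffer with 0.15 M NaCl and 0.01% Tween 20.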

[20] = biological target: Mitogen-activated protein kinase 10 (Mus musculus) (UniProt Q61831); test: JNK3 AlphaScreen Assay (AID 530; active = well fitted curve in either direction with a large enough effect, not every such curve was filed as active)
Outline: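 qHTS format: compounds tested as titrations against IL-1beta/TNF-alpha-activated HepG2 lysate JNK3 with biotin-GST-cJun substrate and 10 uM ATP at room temperature. Loss of anti-phospho-cJun AlphaScreen signal indicates inhibition.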

[21] = biological target: Cytochrome P450 3A4 (Homo sapiens) (UniProt P08684); test: qHTS Assay for Inhibitors and Substrates of Cytochrome P450 3A4 (AID 884); note: potency is the fitted concentration of half-maximal effect; nearly all actives have a fitted effect of over 50% in size
Outline: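 20 nM human CYP3A4 with 25 uM Luciferin-PPXE (at KM) in 200 mM KPO4, preincubated 10 min with compound; NADPH regeneration started a 60 min RT reaction. Luciferin detected by luminescence, normalized to 57 uM ketoconazole as full inhibition.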

[22] = biological target: Cytochrome P450 2C19 (Homo sapiens) (UniProt P33261); test: qHTS Assay for Inhibitors and Substrates of Cytochrome P450 2C19 (AID 899); note: potency is the fitted concentration of half-maximal effect; nearly all actives have a fitted effect of over 60% in size
Outline: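 5 nM human CYP2C19 with 10uM Luciferin-H EGE (at KM) in 50mM KPO4, compound preincubated 10 min at 37C, then NADPH regeneration for 60 min at 37C. Luciferin read by luminescence after detection reagent; normalized to 57uM ketoconazole as full inhibition.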

[23] = Confirmation and Secondary Assay for Modulators of Hemoglobin Beta Chain Splicing at IVS2 654 locus (AID 910);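 note: HeLa cells stably carrying EGFP split by mutant beta-globin IVS2-654 intron; % of control where 0% means no effect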
Outline: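 HeLa cells stably expressing EGFP interrupted by β-globin IVS2-654 intron, seeded overnight in Opti-MEM/2% FCS, then treated 2 days at 37 °C. Restored splicing read as total peak GFP intensity per well by laser scanning cytometry (488 nm excitation, 500–520 nm emission); 500 nM antisense PNA as control.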

[24] = Confirmation and Secondary Assay for Modulators of Hemoglobin Beta Chain Splicing at IVS2 705 locus (AID 930);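 note: HeLa cells stably expressing the EGFP-705 splicing reporter; GFP fluorescence per well restored by corrected splicing of the IVS2-705 intron in EGFP; % of control where 0% means no effect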
Outline: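 HeLa EGFP-705 reporter; 500 cells/well, o/n 37C 5% CO2; cpd 2 d; 488 ex/500-520 em laser scan; total peak GFP intensity/well. Ref: 500 nM […] antisense PNA.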

[25] = biological target: Cytochrome P450 2C9 (Homo sapiens) (UniProt P11712); test: qHTS Assay for Inhibitors and Substrates of Cytochrome P450 2C9 (AID 883); note: potency is the fitted concentration of half-maximal effect; nearly all actives have a fitted effect of over 60% in size
Outline: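 Human CYP2C9 (10nM) with Luciferin-H at 100uM (its KM) in 25mM KPO4; compound preincubated 10 min at 37C, then NADPH regeneration for 60 min at 37C. Luciferin read by luminescence after detection reagent; normalized to 57uM sulphaphenazole as full inhibition.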

[26] = qHTS Assay for Identification of Small Molecule Antagonists for NFkB Signaling Pathway (AID 895; active = well fitted inhibition curve with a large enough effect in the signal ratio, with a control signal flat, not every such curve was filed as active; the % refers to the signal ratio; note: potency is the fitted concentration of half-maximal effect)
Outline: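 ME-180 NFkB-bla cells (beta-lactamase under NFkB response element), plated overnight, treated with compound then 10 pM TNF alpha (about EC50) for 5 hrs at 37 C. LiveBLAzer FRET read at 460/530 nm emission, 405 nm excitation.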

[27] = biological target: Pyruvate kinase (Leishmania mexicana) (UniProt Q27686); test: qHTS Validation Assay for Activators of Leishmania Mexicana Pyruvate Kinase (AID 959)
Outline: as §1

CNC(=O)[C@@H]1O[C@@H](n2cnc3c(NCc4cccc(I)c4)ncnc32)[C@H](O)[C@@H]1O
inactive: Potency [1] | activity change, negative = inhibition [2] 9.56% [at 38 µM] | activity, negative = inhibition [3] -11.2% [at 38 µM] | Potency [4] > 46 µM | Potency [5] > 46 µM | Potency [6] | outcome [7] | Potency [8] | Potency [9] | Potency [10] | Potency [11] | Potency [12] | outcome [13] | outcome [14]

CN1CCN([C@@H]2Cc3ccccc3Sc3ccc(Cl)cc32)CC1
inactive: activity, negative = inhibition [3] 2.01% [at 38 µM] | Potency [4] > 46 µM | Potency [5] > 46 µM | outcome [7] | Potency [8] | Potency [11] | outcome [17] | outcome [13] | outcome [14]
active: Potency [1] 12.6 µM | Potency [15] 0.398 µM | Potency [16] 1.78 µM | Potency [10] 10 µM

CCN1CC=C2C(C#N)=C(N)C(C#N)(C#N)[C@H](c3cccc(OC)c3OC)[C@H]2C1
inactive: activity change, negative = inhibition [18] 9.63% | Potency [4] > 20.6 µM
active: Potency [19] 29.1 µM

COCc1cc(=O)[nH]c(Nc2nc3ccc(C)cc3o2)n1
inactive: activity change, negative = inhibition [18] -0.718% | Potency [4] > 20.6 µM

FC(F)(F)c1ccccc1-c1nc(Nc2ccncc2)c2ccccc2n1
inactive: activity change, negative = inhibition [2] -8.21% [at 7.69 µM] | activity, negative = inhibition [3] -14.6% [at 7.69 µM] | Potency [4] > 46 µM | Potency [5] > 46 µM | Potency [20] | Potency [8] | Potency [23] | Potency [24]
active: Potency [1] 10 µM | Potency [21] 0.631 µM | Potency [22] 2 µM

COc1ccc(/C(O)=C2\C(=O)C(=O)N(c3cc(C)on3)C2c2ccccc2OC)cc1 (stereo not given)
inactive: activity change, negative = inhibition [18] -12.4% | Potency [4] > 20.6 µM

C#CCN1C(C)=C(C(=O)OC)[C@@H](c2cccc([N+](=O)[O-])c2)C(C(=O)OCC)=C1C
active: Potency [1] 12.6 µM | Potency [25] 0.316 µM | Potency [21] 3.16 µM | Potency [26] 3.55 µM | Potency [22] 5.01 µM
inactive: activity, negative = inhibition [3] -3.77% [at 38 µM] | Potency [4] > 46 µM | Potency [5] > 46 µM | Potency [20] | Potency [6] | outcome [7] | Potency [8] | Potency [9] | Potency [11] | outcome [17] | outcome [13] | outcome [14]

Oc1cc(O)cc(/C=C\c2ccc(O)c(O)c2)c1
inactive: activity change, negative = inhibition [2] 5.18% [at 38 µM] | Potency [4] > 46 µM | Potency [5] > 46 µM | Potency [20] | Potency [6] | Potency [8] | outcome [17] | Potency [27] | outcome [13] | outcome [14]
active: Potency [1] 5.01 µM | Potency [11] 1.26 µM | Potency [12] 2.51 µM
